In the supplement of paper PMC4237247:
Structures can show the parent of a compound that is named as a salt.

System: HeLa
Test: percent cells in S phase; higher = more S arrest
Details: 10 µM; 20 h
Procedure: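 HTS of 79,827 drug-like compounds at 10 uM. HeLa cells in 384-well plates were treated for 20 h, fixed, stained with Vybrant DyeCycle Green and scanned on an Acumen eX3 cytometer to give per-well cell cycle profiles (% cells in each phase). The plate Z' was 0.51. Only hits are listed: G1 hits >4 SD and S hits >5 SD from the mean.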

| SMILES | percent cells in S phase [%] |
| --- | --- |
| Cn1c(SCc2ccccc2)nc2ccccc2c1=O (hit class: S-phase inhibitor) | 20.6 |
| C[C@@H]1CCC[C@H](C)N1NC(=O)c1ccc(Cl)c(S(N)(=O)=O)c1 [Clopamide] (hit class: G1-phase inhibitor) | 8.75 |
| C[C@@H]1C[C@H]2[C@@H]3C[C@H](F)C4=CC(=O)C=C[C@]4(C)[C@@]3(Cl)[C@@H](O)C[C@]2(C)[C@H]1C(=O)COC(=O)C(C)(C)C [Clocortolone pivalate] (hit class: S-phase inhibitor) | 23.2 |
| Cc1cc(N2CCCCC2)c(F)cc1[N+](=O)[O-] (hit class: S-phase inhibitor) | 29.5 |
| O=C(COc1ccc(Cl)cc1)NC(Cc1c[nH]c2ccccc12)C(=O)O (configuration not stated) (hit class: G1-phase inhibitor) | 6.86 |
| COc1ccc(CSc2nncn2N)cc1 (hit class: S-phase inhibitor) | 19.7 |
| COc1c(C)c2c(c(O)c1C/C=C(\C)CCC(=O)O)C(=O)OC2 [Mycophenolic acid] (hit class: S-phase inhibitor) | 27.7 |
| CC[C@@H](C(=O)[C@@H](C)[C@@H](O)[C@H](C)CCc1ccc(C)c(O)c1C(=O)O)[C@H]1O[C@](CC)([C@H]2CC[C@](O)(CC)[C@H](C)O2)C[C@@H]1C [Lasalocid sodium salt] (hit class: G1-phase inhibitor) | 8.33 |
| c1ccc2c(c1)Nc1nc3ccccc3nc1O2 (hit class: G1-phase inhibitor) | 7.38 |
| Cc1ccc(-c2cc(-c3ccccc3Cl)[nH]n2)c(O)c1 (hit class: G1-phase inhibitor) | 7.81 |
| COc1ccc(C(=O)c2coc3ccc(OC)cc3c2=O)cc1 (hit class: G1-phase inhibitor) | 7.3 |
| Nc1ccn([C@H]2CC[C@@H](CO)O2)c(=O)n1 [Zalcitabine] (hit class: S-phase inhibitor) | 21.2 |
| COc1[nH]c2ccccc2c1C=NO (hit class: S-phase inhibitor) | 19.8 |
| Cc1cc([N+](=O)[O-])ccc1NCc1ccc(F)c(F)c1 (hit class: G1-phase inhibitor) | 9.44 |
| CC(=O)C1=C(O)C(=O)N(CC(=O)O)C1c1ccccc1F (configuration not stated) (hit class: S-phase inhibitor) | 20.4 |
| O=C1c2c(O)ccc(O)c2C(=O)c2c(NCCNCCO)ccc(NCCNCCO)c21 [Mitoxantrone dihydrochloride] (hit class: G1-phase inhibitor) | 6.2 |
| CCN(CC)Cc1c(O)ccc2c(=O)c(-c3ccccc3)coc12 (hit class: S-phase inhibitor) | 22.3 |
